In PubChem BioAssay (NCI):
This is part of a sample that, as a whole, favours compounds with a hit. Of some 83,000 tested, about 20% had one in any assay.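 Single-dose data. Exposure time 48 hours. Values below 10 considered active.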 Unmarked numbers belong to inactive results. Active and inactive are the calls of the source.

tested on: SNB-75 CNS; assay: NCI-60 one-dose screen, 48 h (100 = growth as untreated, 0 = no growth, -100 = all killed); conditions: 10 µM unless noted

SMILES | growth
CC[C@H](C)[C@H](NC(=O)Nc1ccccc1)C(=O)N(C)[C@H](C[C@@H](OC(C)=O)c1nc(C(=O)N[C@@H](Cc2ccccc2)C[C@H](C)C(=O)OC)cs1)C(C)C | 5.16% (active)
c1ccc(CCN2CCCCC2Cc2ccccc2)cc1 (configuration not stated) | 107%
CC(=O)O[C@H]1CCC2(C)C(=CCC3C2CCC2(C)/C(=N/OC(=O)c4ccc(N(CCCl)CCCl)cc4)CCC32)C1 (some centres not stated) | 22.5%
O=C(N/N=C/c1ccc(N(CCCl)CCCl)cc1)c1cc(=O)[nH]c(=O)[nH]1 | 92.8%
O=[As]c1ccc(C(=O)c2ccc(Oc3ccccc3)cc2)cc1 (configuration not stated) | -92% (active)
O=[N+]([O-])c1cc([N+](=O)[O-])c(Cl)c(Cl)c1Cl | 59.6%
Cc1cc(NC(=O)NCCOc2ccc(N3C(N)=NC(N)=NC3(C)C)cc2Cl)ccc1S(=O)(=O)F | 71.5%
COc1ccc2c(c1)NC1=C(C(=O)OC1)C2c1cc(OC)c(OC)c(OC)c1 (configuration not stated) | 45.7%
C=CCc1ccc(OC(=O)Cc2ccccc2)c(OC)c1 | 76.3%
C[C@]12CCc3sc(-c4ccc(Cl)cc4)nc3C1=CC[C@@H]1[C@@H]2CC[C@]2(C)C(=O)CC[C@@H]12 | 58.3%
C=CCC1(CC)C(=O)NC(=S)NC1=O | 104%
O=C(CF)N(O)c1ccc(/C=C/c2ccccc2)cc1 | 70.9%
Nc1nc(N)c(-c2ccc(Cl)c(Cl)c2)c(/C=C/c2ccc(S(=O)(=O)F)cc2)n1 | 78.4%
Nc1c(Br)cc([N+](=O)[O-])cc1[N+](=O)[O-] | 99.2%
Oc1ccc(O)c2c1C1(Cl)C(Cl)=C(Cl)C2(Cl)C1(Cl)Cl | 31.6%
CN(C)P1(N(C)C)=NP(N(C)C)(N(C)C)=NP(N(C)C)(N(C)C)=N1 | 90.3%

SMILES | growth
CCCCNCCc1ccccn1 | 104%
C=C=[CH][Sn]([c]1ccccc1)([c]1ccccc1)[c]1ccccc1 | 14.2%
NC(=O)SCC(=O)Nc1ccc([As](=O)(O)O)cc1 | 96.6%
CC1(C)N=C(N)N=C(N)N1c1ccc(CCCCc2ccc(S(=O)(=O)F)cc2)cc1 | 63.7%
Nc1c(Br)cc2c3c(cccc13)-c1ccccc1-2 | 60.9%
COc1cc2c(cc1OC)CN(C)C(C)C2 (configuration not stated) | 87.3%
CC(C)C1c2ccc(O)cc2Oc2nc(N)c(C#N)c(N)c21 (configuration not stated) | 81.4%
c1ccc2nc(OCCN3CC3)ccc2c1 | 77%
CC1(C)N=C(N)N=C(N)N1c1ccc(CNC(=O)Nc2ccc(S(=O)(=O)F)c(Cl)c2)c(Cl)c1 | 69.2%
c1ccc(-c2ccc3ccccc3[o+]2)cc1 | 80.5%
CSc1ccccc1NP1(=O)OCC(C)([N+](=O)[O-])CO1 (configuration not stated) | 86%
CC1COC(=O)C1 (configuration not stated) | 81.9%
CCCC(C)(C)c1ccc2c(c1)OC(C)(C)[C@@H]1CC=C(C)C[C@@H]21 | 88.2%
OC1(c2ccc(Cl)cc2Cl)c2ccccc2C2=NCCN21 (configuration not stated) | 94.2%
CC1(CF)NC(=O)NC1=O (configuration not stated) | 89.9%
O=C(Nc1ccc(S(=O)(=O)F)cc1)Oc1ccccc1 | 85.5%

tested on: SNB-19 CNS; assay: as above; conditions: 10 µM unless noted

SMILES | growth
Fc1ccc(C2=NN(c3ccccc3)C(c3sc(N(CCCl)CCCl)nc3Cl)C2)cc1 (configuration not stated) | 95.6%
CC[C@H](C)[C@H](NC(=O)Nc1ccccc1)C(=O)N(C)[C@H](C[C@@H](OC(C)=O)c1nc(C(=O)N[C@@H](Cc2ccccc2)C[C@H](C)C(=O)OC)cs1)C(C)C | 45%
c1ccc(CCN2CCCCC2Cc2ccccc2)cc1 (configuration not stated) | 111%
CC(=O)O[C@H]1CCC2(C)C(=CCC3C2CCC2(C)/C(=N/OC(=O)c4ccc(N(CCCl)CCCl)cc4)CCC32)C1 (some centres not stated) | 37.7%
O=[As]c1ccc(C(=O)c2ccc(Oc3ccccc3)cc2)cc1 (configuration not stated) | -97.4% (active)
O=[N+]([O-])c1cc([N+](=O)[O-])c(Cl)c(Cl)c1Cl | 73.5%
Cc1cc(NC(=O)NCCOc2ccc(N3C(N)=NC(N)=NC3(C)C)cc2Cl)ccc1S(=O)(=O)F | 51.5%
COc1ccc2c(c1)NC1=C(C(=O)OC1)C2c1cc(OC)c(OC)c(OC)c1 (configuration not stated) | 47.3%
C=CCc1ccc(OC(=O)Cc2ccccc2)c(OC)c1 | 110%
CC(C)(O)/C=C/C(=O)[C@](C)(O)[C@H]1[C@H](O)C[C@@]2(C)[C@@H]3CC=C4[C@@H](C=C(O)C(=O)C4(C)C)[C@]3(C)C(=O)C[C@]12C | -53.1% (active)
C=CCC1(CC)C(=O)NC(=S)NC1=O | 97.1%
NC(Cc1ccc2c(c1)OCO2)c1ccc2c(c1)OCO2 (configuration not stated) | 93.6%
O=C(CF)N(O)c1ccc(/C=C/c2ccccc2)cc1 | 54.3%
COc1ccc(/C=C(/C(=O)N2CCCC2)c2cc(OC)c(OC)c(OC)c2)cc1N | 44.4%
Nc1nc(N)c(-c2ccc(Cl)c(Cl)c2)c(/C=C/c2ccc(S(=O)(=O)F)cc2)n1 | 102%
Nc1c(Br)cc([N+](=O)[O-])cc1[N+](=O)[O-] | 102%
Oc1ccc(O)c2c1C1(Cl)C(Cl)=C(Cl)C2(Cl)C1(Cl)Cl | 64.9%
CN(C)P1(N(C)C)=NP(N(C)C)(N(C)C)=NP(N(C)C)(N(C)C)=N1 | 103%

SMILES | growth
CCCCNCCc1ccccn1 | 113%
CNC(=O)Oc1cccc(OC)c1 | 103%
C=C=[CH][Sn]([c]1ccccc1)([c]1ccccc1)[c]1ccccc1 | -50% (active)
NC(=O)SCC(=O)Nc1ccc([As](=O)(O)O)cc1 | 92.8%
C[C@]12CC[C@H]3[C@@H](C[C@@H]4N=C(c5ccc(O)cc5)S[C@@]45C[C@H](O)CC[C@]35C)[C@@H]1CC[C@@H]2O | 71%
CC1(C)N=C(N)N=C(N)N1c1ccc(CCCCc2ccc(S(=O)(=O)F)cc2)cc1 | 42%
COc1cc2c(cc1OC)CN(C)C(C)C2 (configuration not stated) | 99%
CC(C)C1c2ccc(O)cc2Oc2nc(N)c(C#N)c(N)c21 (configuration not stated) | 101%
c1ccc2nc(OCCN3CC3)ccc2c1 | 87%
CC1(C)N=C(N)N=C(N)N1c1ccc(CNC(=O)Nc2ccc(S(=O)(=O)F)c(Cl)c2)c(Cl)c1 | 56%
c1ccc(-c2ccc3ccccc3[o+]2)cc1 | 93.3%
CSc1ccccc1NP1(=O)OCC(C)([N+](=O)[O-])CO1 (configuration not stated) | 97.1%
CC1COC(=O)C1 (configuration not stated) | 105%
COc1ccc(/C=C\c2cc(OC)c(OC)c(OC)c2)cc1N/C=C\C(=O)c1c[nH]c2ccccc12 | 38.6%
CCCC(C)(C)c1ccc2c(c1)OC(C)(C)[C@@H]1CC=C(C)C[C@@H]21 | 103%
CC1(CF)NC(=O)NC1=O (configuration not stated) | 97.9%
O=C(Nc1ccc(S(=O)(=O)F)cc1)Oc1ccccc1 | 97.6%
